# Screening data (PubChem)
# Rows were chosen to be rich in hits. Some 27% of all compounds tested hit in one or more screens of this group.
# CYP2C9 act: CYP2C9 (human) activation; P11712; recombinant CYP2C9, luciferin-H conversion, luminescence; hits give high values; factor 1 = untreated enzyme, 0 = blocked; activation factor at 5 µM; hit rate 1.4% among 96,000;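 active means activation factor of 2 or more for CYP2C9 at a 5 µM dose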;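 further: 0 = sulfaphenazole-blocked wells and 1 = vehicle-only wells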
# Target sequence (P11712 whole entry, looked up): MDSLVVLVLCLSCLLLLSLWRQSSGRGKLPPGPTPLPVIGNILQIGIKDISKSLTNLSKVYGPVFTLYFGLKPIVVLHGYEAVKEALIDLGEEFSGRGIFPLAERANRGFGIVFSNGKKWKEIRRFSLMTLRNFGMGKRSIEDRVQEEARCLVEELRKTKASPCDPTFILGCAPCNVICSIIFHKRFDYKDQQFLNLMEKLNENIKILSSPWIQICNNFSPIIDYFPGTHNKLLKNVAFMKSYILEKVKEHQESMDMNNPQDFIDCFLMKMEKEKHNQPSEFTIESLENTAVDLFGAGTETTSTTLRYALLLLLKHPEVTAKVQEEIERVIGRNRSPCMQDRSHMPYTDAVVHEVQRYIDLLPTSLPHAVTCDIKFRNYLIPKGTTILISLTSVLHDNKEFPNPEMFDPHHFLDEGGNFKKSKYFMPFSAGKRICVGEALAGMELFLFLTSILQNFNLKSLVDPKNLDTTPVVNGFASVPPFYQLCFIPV
# CYP2C19 act: cytochrome P450 2C19 (human) activation; P33261; recombinant CYP2C19, luciferin-H EGE luminescence; hits give high values; 0 = fully inhibited enzyme, 1 = untreated enzyme; activation factor at 5 µM; 96,000 tested, under 10 active;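 active means activation factor of at least 2 at 5 µM in the primary screen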;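 further: 0 = wells with 2.5 mM tranylcypromine and 1 = vehicle-only wells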
# CYP2C19 inhib: inhibitors of human CYP2C19 | P33261 | CYP2C19 Supersomes, luciferin-H EGE luminescence, 30 min | inhibition, % at 5 µM | hit rate 21% among 96,000;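 active means CYP2C19 inhibition above a set limit at 5 µM in the primary screen, cut at about 50% in these data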;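 further: plate controls were negative control wells for no effect and 2.5 mM tranylcypromine positive control for full effect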
# Cav3 T inh: blocks human Cav3.2 T-type calcium channel | O95180 | Cav3.2-expressing cells, Fluo-4 calcium fluorescence FDSS; hits give low values | B-score at 10 µM | hit rate 4% among 100,000 | AID 449739;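 active means single-dose well whose peak fluorescence ratio is a statistical outlier from its plate by either plate-standardised score or position-corrected B-score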
# CYP2C9 inh: human CYP2C9 inhibition; hit rate 20% among 96,000; inhibition, % at 5 µM; AID 777; CYP2C9 Supersomes, luciferin-H conversion, luminescence;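 active means blocking of liver enzyme CYP2C9 beyond about 50% at 5 µM, limit read from the data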
# Numbers without * were called inactive; . = no result shown.
SMILES,CYP2C9 act,CYP2C19 act,CYP2C19 inhib,Cav3 T inh,CYP2C9 inh
CCOC(=O)C1CN(S(=O)(=O)c2ccc(OC)cc2)c2cc(CC(=O)OC)ccc2O1 (stereo not drawn),0.7,0.1,93*,0.13,30
Cc1nc(CNS(=O)(=O)c2ccc3c(c2)CCCC3)cs1,2.4*,0.6,39,0.24,-135
N#C/C(=C\c1ccc(Sc2nc3ccccc3[nH]2)o1)c1ccccc1,0,0.1,86*,-3,95*
Cc1ccc(-c2nc(CSCC(=O)N3CCN(c4ccccn4)CC3)c(C)o2)cc1,1.6,0.7,29,-5*,-60
Cc1cc(C(=O)N/N=C/c2ccccc2Br)no1,1.3,1.1,-12,0.12,-27
COc1ccc(OC)c(C(=O)Cn2nnc3ccccc3c2=O)c1,1.1,1.1,-10,0.58,-5
CC(=O)Nc1ccccc1Sc1ccccc1,0.8,0.2,79*,0.034,20
CCOC(=O)c1cnc(SCC(=O)Nc2cc(C(F)(F)F)ccc2N2CCOCC2)nc1N,1,1,4,0.12,5
CSCCC(/C(O)=C(\C#N)c1nc2ccccc2[nH]1)N1C(=O)c2ccccc2C1=O (stereo not drawn),0,0,99*,.,95*
CCCCCCNC(=O)c1cc(-c2ccco2)nc2ccccc12,.,.,.,-2,.
Cn1c(Cn2nnc3ccccc32)nnc1SCC(=O)N1c2ccccc2Sc2ccccc21,0.5,0.7,33,-2.4,52*
COCC(=O)NC1CCN(C(=O)NCc2ccccc2)CC1,1.1,1,0,0.25,-6
CCN1CCN(c2nc(C)c3c(n2)CCCC3=O)CC1,0.9,1.2,-18,1,12
Cc1cc(C(=O)OCn2nnc3ccccc3c2=O)c(C)o1,0.6,0.5,53*,-0.024,38
Cc1c(C(=O)NCc2ccccn2)sc2nc(-c3ccc(F)cc3)cn12,0.4,1,-2,2.6,63*
O=c1[nH]c2cc3c(cc2cc1C(c1nnnn1CC1CCCO1)N1CCCCCC1)OCO3 (stereo not drawn),.,.,.,-0.025,.
CCOc1ccc(NC(=O)Cn2nnc(C(=O)NCCc3ccc(OC)c(OC)c3)c2N)cc1,0.2,0.7,32,-0.7,79*
CCCCC(c1nnnn1CC1CCCO1)N1CCN(c2cc(Cl)ccc2C)CC1 (stereo not drawn),0.1,0,96*,-5.3*,90*
CCOC(=O)N1CCN(Cc2nc3c(c(=O)[nH]c(=O)n3C)n2Cc2cc(C)ccc2C)CC1,0.3,0.7,28,1.3,72*
COc1ccc(OC)c(-c2cc(C(=O)N3CCN(c4ncccn4)CC3)c3ccccc3n2)c1,0.1,0.3,65*,-0.34,89*
CCc1cccc(C)c1NC(=O)CN1C(=O)c2ccccc2S1(=O)=O,0.6,0.2,77*,-0.12,37
COc1ccc(C(=O)Nc2ccc(Cl)cc2C(=O)NCCO)cc1,0.7,1,-1,-0.086,32
Cc1cc(CN2CCN(CCC#N)CC2)c(O)c(C2(C)CCCCC2)c1,0.8,0.9,14,-0.95,20
O=C(OCn1nnc2ccccc2c1=O)c1cccs1,1,0.8,20,-0.32,-4
CCOC(=O)N1CCN(C(=S)NCCOC)CC1,1,0.9,7,1.6,-4
SMILES,CYP2C9 act,CYP2C19 act,CYP2C19 inhib,Cav3 T inh,CYP2C9 inh
CC(C)Oc1ccc2c(=O)c(-c3ccccc3)coc2c1,.,.,.,0.047,.
O=C(Nc1nnc(-c2cccs2)o1)c1cccc(C(F)(F)F)c1,0.4,0.9,10,.,59*
CC(C)C12CN3CC(C(C)C)(CN(C1)C3c1ccccc1O)C2=O (stereo not drawn),0.1,0.1,91*,-2.5,90*
CCn1c(=NC(=O)c2ccc(S(=O)(=O)N3CCOCC3)cc2)sc2cccc(OC)c21,1.1,0.9,12,-0.99,-8
CCOC(=O)C1CCN(C(=O)c2c(-c3c(F)cccc3Cl)noc2C)CC1,0.7,0.9,6,1,28
COc1ccc(C(=S)Nc2ccc(C)cc2)cc1,0.9,0.7,32,.,14
Cc1ccc(S(=O)(=O)Nc2cc(C)c(O)c(S(=O)(=O)c3ccc(C)cc3)c2)cc1,0.2,0.6,36,-3.7*,77*
